# Results published in PubChem BioAssay (Tox21).
# Where “and” joins values, the source holds several entries; their conditions need not be identical. Identical values can stand only once. Inconclusive results are not listed. Entries that show only a call come without a potency. A structure can be active in one record and inactive in another. Calls of active or inactive are those of the source. Unless noted, calls come from the whole dose curve.
# Columns and labels:
# [1] = target: Gonadotropin-releasing hormone receptor (Homo sapiens) (UniProt P30968); test: Human gonadotropin-releasing hormone receptor (GnRHR) small molecule agonists, calcium flux assay in GnRHR-HEK293 cells (AID 1920063); note: nearly all actives have a fitted effect of over 35% in size
# Chain of Gonadotropin-releasing hormone receptor (Homo sapiens) (P30968 whole entry, looked up): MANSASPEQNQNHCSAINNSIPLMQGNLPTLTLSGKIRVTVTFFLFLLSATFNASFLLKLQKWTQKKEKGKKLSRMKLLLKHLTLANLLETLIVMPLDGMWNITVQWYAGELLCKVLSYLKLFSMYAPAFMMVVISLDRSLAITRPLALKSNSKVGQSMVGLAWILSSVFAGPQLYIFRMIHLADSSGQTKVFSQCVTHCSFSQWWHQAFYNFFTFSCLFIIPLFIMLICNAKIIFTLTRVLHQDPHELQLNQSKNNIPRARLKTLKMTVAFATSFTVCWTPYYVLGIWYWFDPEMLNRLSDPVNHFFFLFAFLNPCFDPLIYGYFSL
# In short: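 Agonist mode: compounds at 15 concentrations, in triplicate, went onto calcium dye-loaded GnRHR-HEK293 cells. Intracellular calcium was then followed as 480/540 nm fluorescence at 1 s intervals over 3 min.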
# [2] = target: KiSS-1 receptor (Homo sapiens) (UniProt Q969F8); test: Human kisspeptin (KISS1R) small molecule agonists, calcium flux assay in KISS1R-HEK293 cells (AID 1920064; active = well fitted activation curve with a large enough effect in the repeat runs)
# Chain of KiSS-1 receptor (Homo sapiens) (Q969F8 whole entry, looked up): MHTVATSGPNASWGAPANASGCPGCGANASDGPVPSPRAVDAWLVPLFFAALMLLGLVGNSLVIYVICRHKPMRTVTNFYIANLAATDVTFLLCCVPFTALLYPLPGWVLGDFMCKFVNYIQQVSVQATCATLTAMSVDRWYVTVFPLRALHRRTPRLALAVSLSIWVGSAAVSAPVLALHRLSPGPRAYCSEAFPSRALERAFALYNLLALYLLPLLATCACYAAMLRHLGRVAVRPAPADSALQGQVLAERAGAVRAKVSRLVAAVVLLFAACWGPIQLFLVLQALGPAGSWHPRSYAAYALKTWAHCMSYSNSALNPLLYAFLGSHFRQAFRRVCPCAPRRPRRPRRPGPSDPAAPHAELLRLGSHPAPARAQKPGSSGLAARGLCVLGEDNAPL
# In short: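 Agonist mode: intracellular calcium rise tracked at 1 s intervals over 3 min (480/540 nm) immediately after compound addition to dye-loaded KISS1R-HEK293 stable cells. Each compound tested at 15 concentrations in triplicate.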
# [3] = G protein-coupled receptor (GPCR) small molecule agonists, calcium flux assay: HEK293 wild type cell line counter screen (AID 1920065)
# In short: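 Calcium flux counter screen: compound added in agonist mode at 15 concentrations in triplicate to dye-loaded parental HEK293 cells. Fluorescence (480/540) read kinetically for 3 min; ATP served as positive control.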
# [4] = cAMP Responsive Elements (CRE) small molecule agonists, cell-based qHTS assay (AID 1963590)
# In short: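 Agonist mode: compound added to CRE-bla HEK 293T cells (2,000/well, 18 h after plating) for 3 h at 37 C/5% CO2. Reporter activity detected via FRET beta-lactamase substrate, 2 h room-temperature loading.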
# [5] = cAMP Responsive Elements (CRE) small molecule antagonists, cell-based qHTS assay (AID 1963591; active = well fitted inhibition curve with a large enough effect in the signal ratio in the repeat runs, not every such curve was filed as active; the % refers to the signal ratio)
# In short: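 Antagonist mode: compounds are added alongside the adenylyl cyclase activator NKH477 (0.25 uM final) to CRE-bla HEK293T cells for 3 h. LiveBLAzer FRET substrate, 2 h at room temperature, reports bla expression.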
# [6] = target: Beta-2 adrenergic receptor (Homo sapiens) (UniProt P07550); test: Adrenergic beta2 receptor (ADRB2) small molecule antagonists, cell-based qHTS assay (AID 1963592); note: series mostly up to about 92 µM; nearly all actives have a fitted effect of over 50% in size
# Chain of Beta-2 adrenergic receptor (Homo sapiens) (P07550 whole entry, looked up): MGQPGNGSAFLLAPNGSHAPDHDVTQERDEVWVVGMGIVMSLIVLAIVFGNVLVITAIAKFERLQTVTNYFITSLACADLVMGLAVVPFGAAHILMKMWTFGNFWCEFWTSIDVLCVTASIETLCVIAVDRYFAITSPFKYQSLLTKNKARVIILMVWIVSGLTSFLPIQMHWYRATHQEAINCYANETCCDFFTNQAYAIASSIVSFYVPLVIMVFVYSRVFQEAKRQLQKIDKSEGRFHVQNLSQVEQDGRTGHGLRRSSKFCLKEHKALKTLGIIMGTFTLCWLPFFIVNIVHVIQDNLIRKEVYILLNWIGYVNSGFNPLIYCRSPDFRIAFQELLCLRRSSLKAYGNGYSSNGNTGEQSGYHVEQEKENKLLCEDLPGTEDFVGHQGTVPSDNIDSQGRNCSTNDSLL
# In short: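 Assay format: CHO-ADRB2 cells, 18-20hr seeding at 37C/5% CO2, then compound plus 1nM isoproterenol agonist mix for 0.5hr RT. Homogeneous time-resolved fluorescence cAMP detection after 1hr, expressed as 665/615 nm ratio.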
# [7] = target: D(2) dopamine receptor (Homo sapiens) (UniProt P14416); test: Dopamine D2 receptor (DRD2) small molecule agonists, cell-based qHTS assay (AID 1963594); note: nearly all actives have a fitted effect of over 35% in size
# Chain of D(2) dopamine receptor (Homo sapiens) (P14416 whole entry, looked up): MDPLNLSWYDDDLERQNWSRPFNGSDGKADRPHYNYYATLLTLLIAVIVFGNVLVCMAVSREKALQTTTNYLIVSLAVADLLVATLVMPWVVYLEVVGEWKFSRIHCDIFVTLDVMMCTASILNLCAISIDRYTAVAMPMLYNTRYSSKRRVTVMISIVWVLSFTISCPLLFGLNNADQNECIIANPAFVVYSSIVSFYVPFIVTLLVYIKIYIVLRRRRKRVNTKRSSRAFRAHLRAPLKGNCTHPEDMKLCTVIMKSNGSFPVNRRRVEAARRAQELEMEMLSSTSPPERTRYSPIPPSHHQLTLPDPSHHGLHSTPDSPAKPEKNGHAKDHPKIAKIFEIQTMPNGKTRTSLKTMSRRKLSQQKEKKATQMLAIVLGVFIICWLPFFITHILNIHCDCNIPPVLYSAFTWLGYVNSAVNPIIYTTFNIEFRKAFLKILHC
# In short: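 cAMP accumulation in DRD2-HEK293 cells measured by HTRF after 1 h detection; compounds added 10 min before NKH477 (200nM […]) forskolin-analogue stimulation, 30 min at room temperature, with Ro20-1724 present at 0.1 mM final.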
# [8] = target: D(2) dopamine receptor (Homo sapiens) (UniProt P14416); test: Dopamine D2 receptor (DRD2) small molecule antagonists, cell-based qHTS assay (AID 1963595; active = well fitted inhibition curve with a large enough effect in the signal ratio in the repeat runs, with a control signal flat; the % refers to the signal ratio; note: potency is the fitted concentration of half-maximal effect)
# In short: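 HEK293 cells stably expressing DRD2, preincubated with 0.1 mM Ro20-1724 and compounds 10 min, were stimulated with 200 nM NKH477 plus 12 nM quinpirole for 30 min at room temperature; cAMP measured by HTRF (665/620 nm).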
# [9] = p53 small molecule agonists, cell-based qHTS assay with human liver microsomes (AID 1963577);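 note: p53 response element beta-lactamase reporter cells with liver microsomes plus NADPH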
# In short: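 With metabolic activation: human liver microsomes (0.5 mg/mL final) plus NADPH (0.5 mg/mL final) added alongside compounds to p53RE-bla cells; 16 h 37 C exposure; beta-lactamase read by LiveBLAzer fluorescence.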
# [10] = p53 small molecule agonists, cell-based qHTS assay with rat liver microsomes: qHTS cell viability counter screen (AID 1963580); note: nearly all actives have a fitted effect of over 45% in size; note: potency is the fitted concentration of half-maximal effect
# In short: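 Cytotoxicity counter screen: intracellular ATP read by CellTiter-Glo luminescence in the p53 reporter wells. HCT-116 p53RE-bla cells were treated for 16 h at 37 C alongside rat liver microsomes and NADPH, each 0.5 mg/mL final.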
# [11] = p53 small molecule agonists, cell-based qHTS assay: qHTS cell viability counter screen (AID 1963581); note: nearly all actives have a fitted effect of over 45% in size; note: potency is the fitted concentration of half-maximal effect
# In short: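 Counter screen read by CellTiter-Glo luminescence (ATP content, 30 min at room temperature), run in the same wells as the beta-lactamase reporter read. HCT-116 p53RE-bla cells saw compounds for 16 h at 37 C.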
# [12] = p53 small molecule agonists, cell-based qHTS assay (AID 1963582; active = well fitted activation curve with a large enough effect in the signal ratio in the repeat runs, not every such curve was filed as active; the % refers to the signal ratio)
# In short: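 Read-out is beta-lactamase FRET fluorescence after 2 h at room temperature with LiveBLAzer B/G substrate. p53 response element-bla cells were treated 16 h at 37 C with compounds in DMSO, added 5 h after seeding.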
# [13] = target: 5-hydroxytryptamine receptor 2A (Homo sapiens) (UniProt P28223); test: 5-hydroxytryptamine receptor 2A (HTR2A) small molecule antagonists, cell-based qHTS assay (AID 1963586); note: nearly all actives have a fitted effect of over 45% in size; note: potency is the fitted concentration of half-maximal effect
# Chain of 5-hydroxytryptamine receptor 2A (Homo sapiens) (P28223 whole entry, looked up): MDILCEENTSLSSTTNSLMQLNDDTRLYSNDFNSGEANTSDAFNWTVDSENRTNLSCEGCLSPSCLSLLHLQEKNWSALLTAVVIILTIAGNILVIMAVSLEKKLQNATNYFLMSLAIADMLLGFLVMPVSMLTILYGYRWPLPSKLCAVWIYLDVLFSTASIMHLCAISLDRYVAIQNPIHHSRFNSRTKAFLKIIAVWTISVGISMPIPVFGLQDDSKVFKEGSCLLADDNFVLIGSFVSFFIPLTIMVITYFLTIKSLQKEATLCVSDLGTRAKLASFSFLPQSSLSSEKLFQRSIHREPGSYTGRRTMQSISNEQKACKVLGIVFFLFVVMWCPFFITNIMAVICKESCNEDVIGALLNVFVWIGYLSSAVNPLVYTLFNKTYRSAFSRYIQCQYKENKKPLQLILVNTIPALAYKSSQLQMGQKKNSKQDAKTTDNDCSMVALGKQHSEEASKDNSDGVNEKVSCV
# In short: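 CHO cells stably expressing human HTR2A were plated for 18 h at 37 C, then loaded with calcium dye for 1 h. Compounds were preincubated 5 min at room temperature before DOI (4 nM solution) was added. Kinetic fluorescence was read for 3 min.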
# [14] = target: 5-hydroxytryptamine receptor 2A (Homo sapiens) (UniProt P28223); test: 5-hydroxytryptamine receptor 2A (HTR2A) small molecule agonists, cell-based qHTS assay (AID 1963587); note: nearly all actives have a fitted effect of over 30% in size; note: potency is the fitted concentration of half-maximal effect
# In short: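 Kinetic calcium-flux fluorescence (2 min, 1 sec intervals) after compound addition in agonist mode. HTR2A-CHO cells were cultured 18 h, then dye-loaded 1 h at 37 C.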
# [15] = target: Muscarinic acetylcholine receptor M1 (Homo sapiens) (UniProt P11229); test: Cholinergic receptor muscarinic 1 (CHRM1) small molecule agonists, cell-based qHTS assay (AID 1963589); note: nearly all actives have a fitted effect of over 35% in size
# Chain of Muscarinic acetylcholine receptor M1 (Homo sapiens) (P11229 whole entry, looked up): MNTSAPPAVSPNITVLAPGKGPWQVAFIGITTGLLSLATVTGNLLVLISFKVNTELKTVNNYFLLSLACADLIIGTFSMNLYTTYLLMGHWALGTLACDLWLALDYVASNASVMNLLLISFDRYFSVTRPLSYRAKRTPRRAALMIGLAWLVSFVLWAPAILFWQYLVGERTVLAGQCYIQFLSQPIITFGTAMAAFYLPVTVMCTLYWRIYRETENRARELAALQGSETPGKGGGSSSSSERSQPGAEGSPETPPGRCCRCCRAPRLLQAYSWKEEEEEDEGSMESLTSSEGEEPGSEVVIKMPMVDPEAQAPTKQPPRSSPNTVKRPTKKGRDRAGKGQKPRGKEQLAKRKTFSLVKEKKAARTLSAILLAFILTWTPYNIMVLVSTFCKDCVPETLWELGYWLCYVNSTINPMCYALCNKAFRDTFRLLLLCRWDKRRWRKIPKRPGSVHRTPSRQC
# In short: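 Agonist-mode calcium-flux screen: compounds at 15 concentrations, three independent runs, were pin-transferred onto dye-loaded human CHRM1-CHO cells. Fluorescence was then recorded kinetically every second over minutes.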
# [16] = p53 small molecule agonists, cell-based qHTS assay with rat liver microsomes (AID 1963578)
# In short: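 Metabolic activation by rat liver microsomes and NADPH, each 0.5 mg/mL final, added right after compounds to p53RE-bla reporter cells (4,000/well, plated 5 h earlier). 16 h at 37 C, then LiveBLAzer substrate for 2 h at room temperature in the dark; fluorescence read-out.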
# [17] = p53 small molecule agonists, cell-based qHTS assay with human liver microsomes: qHTS cell viability counter screen (AID 1963579); note: nearly all actives have a fitted effect of over 45% in size; note: potency is the fitted concentration of half-maximal effect
# In short: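 Metabolic activation used human liver microsomes and NADPH, both 0.5 mg/mL final, over 16 hours at 37 C on p53RE-bla cells (4,000/well). Cytotoxicity measured by CellTiter-Glo luminescence, 30 min at room temperature.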
# [18] = target: Muscarinic acetylcholine receptor M1 (Homo sapiens) (UniProt P11229); test: Cholinergic receptor muscarinic 1 (CHRM1) small molecule antagonists, cell-based qHTS assay (AID 1963588); note: nearly all actives have a fitted effect of over 40% in size; note: potency is the fitted concentration of half-maximal effect
# In short: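 Compounds were tested at 15 concentrations in three independent runs. Dye-loaded CHRM1-CHO cells were exposed 5 min at room temperature before stimulation by acetylcholine added at 50nM. Intracellular calcium was read kinetically on FDSS for 3 min.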
# [19] = target: Beta-2 adrenergic receptor (Homo sapiens) (UniProt P07550); test: Adrenergic beta2 receptor (ADRB2) small molecule agonists, cell-based qHTS assay (AID 1963593);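 note: CHO cells stably overexpressing human ADRB2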
# In short: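 CHO cells stably over-expressing ADRB2 were plated overnight at 37C, then dosed with compounds plus a stimulation mix containing 100uM IBMX and 25uM Ro-20-1724 for 0.5hr at room temperature. cAMP was measured by HTRF competition, 1hr.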
Compound,Potency [1],Potency [2],Potency [3],Potency [4],Potency [5],Potency [6],Potency [7],Potency [8],Potency [9],Potency [10],Potency [11],Potency [12],Potency [13],Potency [14],Potency [15],Potency [16],Potency [17],Potency [18],Potency [19]
O=C(O)c1ccccc1O,inactive,inactive,inactive,inactive,inactive,inactive,inactive,inactive,–,–,–,–,–,–,–,–,–,–,–
O=[N+]([O-])c1cccc(O)c1,inactive,inactive,inactive,inactive,inactive,inactive,inactive,–,inactive,inactive,inactive,inactive,inactive,inactive,inactive,–,–,–,–
CCC(C)(C)c1ccc(O)c(C(C)(C)CC)c1,inactive,–,inactive,–,–,inactive,inactive,inactive and 43.3 µM (active),inactive,inactive and 25.7 µM (active),18 µM (active) and 22.9 µM (active),–,–,–,inactive,inactive,45.3 µM (active) and 25.7 µM (active),20.9 µM (active),–
C[C@]12CC[C@H]3[C@@H](CC=C4C[C@@H](O)CC[C@@]43C)[C@@H]1CC[C@@H]2O,inactive,inactive,–,inactive,inactive,inactive,inactive,inactive,inactive,inactive,inactive,inactive,–,–,–,inactive,inactive,–,–
O=[N+]([O-])O,inactive,inactive,inactive,inactive,inactive,–,inactive,inactive,–,inactive,inactive,–,inactive,–,inactive,–,inactive,–,inactive
CN1C(=O)CN=C(c2ccccc2)c2cc(Cl)ccc21,inactive,inactive,inactive,inactive,inactive,inactive,inactive,inactive,–,–,inactive,–,–,–,–,–,–,–,–
Nc1ccc(-c2ccc(N)c(Cl)c2)cc1Cl,inactive,inactive,–,inactive,inactive,inactive,inactive,–,inactive,inactive,inactive,–,21.2 µM (active) and 17.5 µM (active) and 29.8 µM (active),inactive,inactive,inactive,inactive,inactive,inactive
CN(C)c1ccc(N=O)cc1,inactive,–,inactive,–,–,–,–,–,inactive,inactive,inactive,–,inactive,inactive,inactive,–,inactive,inactive,–
O=[N+]([O-])/C=C/c1ccccc1,inactive,inactive,inactive,–,–,inactive,inactive,inactive,–,inactive,inactive,–,inactive,inactive,inactive,inactive,inactive,–,inactive
CCCCCCCCCCCCOS(=O)(=O)O,inactive,inactive,inactive,inactive,inactive,inactive,inactive,inactive,–,inactive,inactive,–,inactive,inactive and 55 µM (active) and 49 µM (active),–,–,–,inactive,inactive
O=S(=O)(O)O,inactive,inactive,–,inactive,inactive,inactive,inactive,inactive,–,inactive,–,–,inactive,inactive,inactive,–,inactive,inactive,inactive
